Measured values: PubChem BioAssay AID652104 (National Center for Advancing Translational Sciences (NCATS), 2013)
The whole screen tested about 410,000 compounds, of which about 7,200 (1.8%) were called active. A call without a number means that no potency is given here. Another 7% or so got no clear call; they are omitted. Many of the other results were omitted from the sample, so actives are more common in it than they were. Unmarked numbers belong to inactive results. The call rests on the fitted dose curve; in most records, active means well fitted activation curve with a large enough effect; inconclusive means small, poorly fitted or top-dose-only effect, or another doubt; inactive means no such curve, though single readings can be large or run the other way.

experiment: qHTS of TDP-43 Inhibitors; conditions: TDP-43 expressing yeast growth rescue, BacTiter-Glo, 24 h; series mostly up to 46.1 µM; further: nearly all actives have a fitted effect of over 50% in size
Outline: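 Luminescence from BacTiter-Glo reports growth of TDP-43-expressing yeast after 24 hr at 30 deg C with compound. Cells were raffinose-pregrown to mid-log, then seeded in galactose medium at OD600=0.02.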
Potency means the concentration at half of the fitted maximal effect.

Structure (SMILES) | Potency | growth rescue (activation)
O=C(N/N=C\c1cc(Br)c(Br)o1)C1COc2ccccc2O1 (configuration not stated) | 11.2 µM (active) | –
Cc1nc2ccc(C(=O)N3CCN(c4ccccc4)CC3)cc2s1 | 14.1 µM (active) | –
COc1ccc(-c2ccc(C(=O)NCCN3CCOCC3)c3occc23)c(C)c1 | inactive | –
O=C(O)c1ccc(CSc2nc3cccnc3n2Cc2cccc(F)c2)cc1 | inactive | –
CCOC(=O)C1C(=O)C=C(c2ccc(OC)cc2)CC1c1ccco1 (configuration not stated) | 11.2 µM (active) | –
COc1ccc2c(c1)C=C(C(=O)NCc1cc(Br)ccc1OC)CO2 | – | 5.98% [at 9.22 µM]
CCOC(=O)c1c(S(=O)(=O)NCC(=O)Nc2ccc(Cl)c(C(F)(F)F)c2)c(C)n(C)c1C | inactive | –
COc1ccc2[nH]c3c(C)c4cc[n+](C)cc4c(C)c3c2c1 | inactive | –
COC(=O)c1ccc(-c2nc3cc(NC(C)=O)ccc3o2)cc1 | inactive | –
CC(=O)c1ccc(S(=O)(=O)NCCC(=O)N2CCN(c3ccccn3)CC2)cc1 | inactive | –
CSc1cccc(NC(=S)N(Cc2ccccc2)Cc2ccccn2)c1 | 20 µM (active) | –
Cn1nnnc1SCCNCc1ccc(Cl)c(Cl)c1 | inactive | –
Cc1ccc(COc2ccc(C(=O)NN)cc2)cc1 | 15.8 µM (active) | –
CC(C)(C)NC(=O)NC(=O)COC(=O)CCC1CCCCC1 | inactive | –
COC(C/C=C/C(=O)[C@@H](C)OCc1ccccc1)OC | 20 µM (active) | –
O=C(CSc1nccn1-c1ccc(F)cc1)Nc1cccc2ccccc12 | 17.8 µM (active) | –
COc1ccc2c(c1)Cc1sc(NC(=O)c3ccccc3Br)nc1-2 | inactive | –
CCc1nnc(SCC(=O)Nc2cc(OC)ccc2OC)nc1CC | inactive | –
Cc1cc2ncn(CCCCOc3ccccc3)c2cc1C | inactive | –
COc1cccc(C(=O)NC(=O)Nc2ccc(-c3cc(C(F)(F)F)nn3-c3ccccc3)cc2)c1 | inactive | –
O=S(=O)(c1ccc(Br)c2ccccc12)N1CCOCC1 | 14.1 µM (active) | –
Cc1cc2n(n1)C(c1cc(C(C)(C)C)c(O)cc1O)Nc1ccccc1-2 (configuration not stated) | inactive | –
COc1ccc(N2CCN(C(=O)C3CCCN(C(=O)c4cc5sccc5n4C)C3)CC2)cc1 (configuration not stated) | inactive | –
COc1ccccc1C(=O)Nc1c(C(=O)Nc2ccc(C)cc2)oc2ccccc12 | inactive | –
COc1ccc(Cn2cc(CN3CCS(=O)(=O)N(Cc4ccc(-c5cccc(Cl)c5)cc4)C(C)C3=O)nn2)cc1 (configuration not stated) | inactive | –
Cc1cc2oc(C(=O)N(Cc3ccc(Cl)cc3)Cc3ccco3)c(C)c2cc1Cl | inactive | –

Structure (SMILES) | Potency | growth rescue (activation)
CCCN(CCC)c1ccc(C(O)c2nnc(-c3ccccc3)o2)cc1 (configuration not stated) | inactive | –
Cc1cccc(C2CC(=O)Oc3c2c(=O)n(C)c2ccccc32)c1 (configuration not stated) | inactive | –
CCCCn1c(=S)[nH]c2ncccc2c1=O | inactive | –
COc1cc(CN(CC2CCCO2)C(=O)c2ccccc2F)cc(OC)c1OC (configuration not stated) | inactive | –
CCSc1nnc(NC(=O)c2cc(=O)c3cc(C)c(C)cc3o2)s1 | inactive | –
Cc1ccccc1Cn1c(C)c(C(=O)NCc2cccc(C(F)(F)F)c2)sc1=O | inactive | –
O=[N+]([O-])c1cc(C(F)(F)F)ccc1NN=C1CCCC1 | inactive | –
CCOC(=O)C1C(=O)NC(N2CCN(c3ccccc3)CC2)=NC1c1ccco1 (configuration not stated) | inactive | –
CCOC(=O)Cc1csc(SCc2cc(=O)oc3cc(O)ccc23)n1 | inactive | –
CC(C)(C)c1ccc(S(=O)(=O)Nc2ccc(O)c(Sc3nc4ccccc4s3)c2)cc1 | inactive | –
COc1ccccc1CN1CCC(CNC(=O)c2cnn(-c3cccc(Cl)c3)c2C2CCN(C(=O)OC(C)(C)C)CC2)CC1 | inactive | –
CCCCn1c(CNC(=O)C23CC4CC(CC(C4)C2)C3)nnc1SCC(=O)Nc1ccc(C)cc1 | inactive | –
CCOc1ccc(NC(=O)c2cc(S(=O)(=O)N3CCCC3)c[nH]2)cc1 | inactive | –
COc1ccc(-c2nc3cnccn3c2NC(C)(C)CC(C)(C)C)cc1O | inactive | –
COc1ccccc1CNCc1ccc(C(=O)O)s1 | inactive | –
CCc1ccc(Nc2n[n+](-c3ccccc3)c(-c3cccc(Cl)c3Cl)s2)cc1 | 35.5 µM (active) | –
COc1ccc(CC(=O)Nc2ccc(-c3nc4ccccc4s3)c(C)c2)cc1 | inactive | –
COc1ccc(-c2ccc(CN3C(C(C)C)C(=O)N(Cc4cn(CC5CCCCC5)nn4)CCS3(=O)=O)cc2)cn1 (configuration not stated) | inactive | –
O=C(CSc1nnnn1-c1ccc(O)cc1)c1ccc(F)cc1 | inactive | –
CC1CCCCN1Cc1c(O)ccc2c(=O)c(-c3cccc(Cl)c3)c(C(F)(F)F)oc12 (configuration not stated) | inactive | –
CCOC(=O)c1cc2occc2n1CC(=O)N1CCN(C(=O)c2ccco2)CC1 | inactive | –
Cc1cc(O)cc(O)c1C(=O)Cc1cnn(-c2ccccc2)c1 | 8.91 µM (active) | –
CCCn1c2ccccc2c2cnn(CC(=O)N(C)c3ccccc3CC)c(=O)c21 | 28.2 µM (active) | –
O=C(CSc1nccn1-c1cccc(F)c1)NC1CCCC1 | inactive | –
Cc1[nH]c2ccccc2c1C(c1ccccc1)c1cccs1 (configuration not stated) | 25.1 µM (active) | –
CC1CN(C(=O)c2cc(COc3c(F)cccc3F)on2)CCN1C (configuration not stated) | inactive | –

Structure (SMILES) | Potency | growth rescue (activation)
COc1cc(OC)cc(C(=O)NNC(=O)CNC(=O)c2ccc(Br)o2)c1 | inactive | –
CCOc1ccccc1C(=O)NC1(C(F)(F)F)C(=O)Nc2c1c(=O)[nH]c(=O)n2-c1ccc(F)cc1 (configuration not stated) | inactive | –
Cc1ccc(-n2c3nc(=O)[nH]c(=O)c-3cc3c(Cl)cccc32)cc1 | inactive | –
Cc1cccc(NC(=O)CN(c2ccc(C(C)C)cc2)S(=O)(=O)c2c(C)nn(C)c2C)c1C | inactive | –
Cc1ccc(Cl)cc1N(C)C(=O)Cn1nc(Cc2cccnc2)c2ccccc2c1=O | inactive | –
CCCS(=O)(=O)c1c(Nc2ccccc2C)sc(C(=O)c2ccccc2)c1N | inactive | –
COc1cc([N+](=O)[O-])ccc1NC(=O)COC(=O)CCOc1ccc(C)cc1 | 17.8 µM (active) | –
COc1cccc(C(O)c2nc3ccccc3n2C)c1 (configuration not stated) | inactive | –
CSCc1cc(N(C)C)nc(SCc2ccc(Cl)cc2Cl)n1 | inactive | –
COc1ccccc1NC(=O)C1=C(C)Nc2nc(SCC(=O)c3ccc(C)cc3)nn2C1c1ccccc1C (configuration not stated) | inactive | –
COc1cccc(-c2cnc3c(NC(C)=O)cc(-c4cccc(NC(C)=O)c4)cn23)c1 | inactive | –
N/C(=N\OC(=O)Cc1ccccc1[N+](=O)[O-])c1ccc(Br)cc1 | 15.8 µM (active) | –
COc1ccc2c(c1)CC[C@@H]1[C@@H]2CC[C@]2(C)C(=O)CC[C@@H]12 | 12.6 µM (active) | –
CCn1c(SCC(=O)Nc2ccc3c(c2)OCCO3)nc2c(c1=O)SC(C)C2 (configuration not stated) | inactive | –
Cc1ccc(N(CC(=O)NCc2ccc(Cl)cc2)S(=O)(=O)N(C)C)cc1 | inactive | –
COc1cccc(CNC(=O)c2ccc3c(Cl)c4c(nc3c2)CCCC4)c1 | 15.8 µM (active) | –
Cc1ccc(C(=O)Nc2ccccc2F)cc1S(=O)(=O)N1CCOCC1 | inactive | –
CCCOc1ccc(C(=O)Nc2ccc3oc(-c4cccc(Cl)c4Cl)nc3c2)cc1 | inactive | –
CC1CCC2(CC1)N=C(c1ccccc1)C(=O)N2CC(=O)Nc1ccc(F)c(Cl)c1 (configuration not stated) | inactive | –
CCn1c(COc2ccccc2)nnc1SCC(=O)Nc1ccc2c(c1)OCCO2 | inactive | –
COC(=O)C1=CN(c2ccc(F)c(F)c2)C=C(C(=O)OC)C1c1ccc([N+](=O)[O-])cc1 | inactive | –
CC(=O)Nc1cccc(-c2cc(NC(C)=O)c3ncc(-c4ccccc4)n3c2)c1 | inactive | –
COc1cccc(N2CCN(S(=O)(=O)c3cc(Br)cc4c3N(C(=O)C3CC3)CC4)CC2)c1 | inactive | –
CCNC(=O)N1CCN(S(=O)(=O)c2ccc3c(c2)OCCCO3)CC1 | inactive | –
COc1ccc(C2=NC3(CCCCC3)N(CC(=O)Nc3ccc(C(C)C)cc3)C2=O)cc1 | inactive | –
O=C(NC1CC(=O)N(c2ccc(F)cc2)C1)c1cccs1 (configuration not stated) | inactive | –

Structure (SMILES) | Potency | growth rescue (activation)
Cc1nc2ccc(C(=O)N3CCSCC3)cc2s1 | inactive | –
COc1ccc(S(=O)(=O)Nc2cc3c(C(=O)OC(C)C)c(C)oc3c3ccccc23)cc1 | inactive | –
COc1ccc2oc(-c3ccc(C)c(NC(=O)c4sc5ccccc5c4Cl)c3)nc2c1 | inactive | –
CCOc1ccc(N2CC(c3nc4ccccc4n3CCOc3ccc(OC)cc3)CC2=O)cc1 (configuration not stated) | inactive | –
COc1cc2c(cc1OC)C(c1cccc([N+](=O)[O-])c1)=NCC2 | inactive | –
Cc1ccc(C(=O)N2c3ncnn3C3(CCCCC3)[C@@H]3CCCC[C@@H]32)cc1 | 22.4 µM (active) | –
Cc1ccc(CNC(=O)CCc2c(C)nc3nc(CNC(=O)OC(C)(C)C)nn3c2C)cc1 | inactive | –
COc1ccc(-n2nnnc2CNC(=O)c2ccc3ccccc3c2)cc1 | 20 µM (active) | –
COC(=O)[C@]1(S(=O)(=O)c2ccccc2)C[C@@H]2ON=C(c3ccc(OC)cc3)[C@@H]2C1 | 17.8 µM (active) | –
c1ccc(Cc2c(-c3ccco3)nc3c4ccccc4ccn23)cc1 | 35.5 µM (active) | –
CN(Cc1ccccc1)c1ccc(-c2nc(-c3ccccc3)no2)cc1[N+](=O)[O-] | inactive | –
COCCNC(=O)CSc1c(C)cnc2c1c(=O)n(C)c(=O)n2C | inactive | –
NC(=O)c1sc2nc3c(c(-c4ccccc4)c2c1N)CCC3 | 28.2 µM (active) | –
Cc1cc(C)cc(Nc2ncnc3onc(-c4ccc(F)cc4)c23)c1 | inactive | –
CCN(CC)CCNc1ncnc2c1cnn2-c1cc(Cl)ccc1C | inactive | –
CCc1ccc(S(=O)(=O)n2ccnc2)cc1 | inactive | –
CCCC(=O)Nc1ccccc1N1CCN(C(=O)c2ccccc2)CC1 | inactive | –
CCOc1ccccc1CNC(=O)c1ccc2c(c1)nc1n2CCC(C)C1 (configuration not stated) | inactive | –
COc1ccc(S(=O)(=O)N2CCOCC2)c(C)c1C | inactive | –
O=C(Nc1c2c(nn1-c1ccc(F)cc1)CS(=O)C2)C12CC3CC(CC(C3)C1)C2 (configuration not stated) | inactive | –
CC(C)OP(=O)(OC(C)C)C(Nc1ccccc1)c1cccc([N+](=O)[O-])c1 (configuration not stated) | inactive | –
COc1ccc2c(CC(=O)NNC(=O)c3ccccc3F)coc2c1 | inactive | –
CC1Cc2ccccc2N1C(=O)CSc1nc2ccccc2o1 (configuration not stated) | 12.6 µM (active) | –
CCCN1C(=O)C(O)(CC(=O)c2ccc(CC)cc2)c2cc(Br)ccc21 (configuration not stated) | 25.1 µM (active) | –
